Test results published in PubChem BioAssay (NCI).
About 83,000 compounds went through this panel and 20% of them were active in at least one assay; those are over-represented in the sample as a whole.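 Growth was measured after 48 h exposure to one concentration of compound in 96-well plates. Values under 10 count as active.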 Active and inactive are the calls of the source.

What was measured:
Assay in all cases: NCI-60 one-dose screen, 48 h (100 = growth as untreated, 0 = no growth, -100 = all killed)
Conditions in all cases: 10 µM unless noted
SK-MEL-2 melanoma = tested on: SK-MEL-2 melanoma
EKVX NSCLC = tested on: EKVX NSCLC
UO-31 renal = tested on: UO-31 renal
ACHN renal = tested on: ACHN renal
CAKI-1 renal = tested on: CAKI-1 renal
A498 renal = tested on: A498 renal
CCRF-CEM leukemia = tested on: CCRF-CEM leukemia
MOLT-4 leukemia = tested on: MOLT-4 leukemia
SN12C renal = tested on: SN12C renal
TK-10 renal = tested on: TK-10 renal

Measured: growth

Nc1ccn(C2O[C@H](CO)[C@@H](O)[C@@H]2O)c(=O)n1 (stereo partly drawn)
active: UO-31 renal 1.02% | ACHN renal 0.769% | CCRF-CEM leukemia 6.02%
inactive: SK-MEL-2 melanoma 88.3% | EKVX NSCLC 91.8% | CAKI-1 renal 12.4% | A498 renal 66.8% | MOLT-4 leukemia 13.6%

O=C1C(=O)/C(=C/c2ccccc2)CCCCCC/C1=C/c1ccccc1
inactive: SK-MEL-2 melanoma 105% | SN12C renal 79.8% | UO-31 renal 30.9% | TK-10 renal 115% | ACHN renal 88.5% | CAKI-1 renal 82.1% | A498 renal 78.6% | MOLT-4 leukemia 10.2%
active: CCRF-CEM leukemia 4.29%

CCN1CC2=C(Nc3nc(SC)[nH]c(=O)c3C2c2cc(OC)c(OC)c(OC)c2)/C(=C/c2cc(OC)c(OC)c(OC)c2)C1 (stereo not drawn)
inactive: SK-MEL-2 melanoma 117% | EKVX NSCLC 87.3% | UO-31 renal 106% | ACHN renal 87.9% | CAKI-1 renal 108% | A498 renal 104% | CCRF-CEM leukemia 84.7% | MOLT-4 leukemia 82.5%

Cc1cc(=O)oc2cc(OCCn3c(C)nn(-c4ccc(Cl)cc4)c3=O)ccc12
active: SK-MEL-2 melanoma 3.55%
inactive: EKVX NSCLC 58.7% | TK-10 renal 59.6% | ACHN renal 41.9% | CAKI-1 renal 19.5% | A498 renal 25.7% | CCRF-CEM leukemia 13.4% | MOLT-4 leukemia 37.6%

Nc1nc(NC2CC2)c2ncn(C3C=CC(CO)C3)c2n1 (stereo not drawn)
inactive: SK-MEL-2 melanoma 89.4% | EKVX NSCLC 115% | TK-10 renal 96.4% | ACHN renal 103% | CAKI-1 renal 90.4% | A498 renal 104% | CCRF-CEM leukemia 97.3% | MOLT-4 leukemia 76.9%

C[C@H]1c2cccc(O)c2C(O)=C2C(=O)[C@]3(O)C(O)=C(C(N)=O)C(=O)[C@@H](N(C)C)[C@@H]3[C@@H](O)[C@@H]21
inactive: SK-MEL-2 melanoma 56.1% | EKVX NSCLC 46.7% | UO-31 renal 32.6% | ACHN renal 27.1% | CAKI-1 renal 14% | A498 renal 59.9% | CCRF-CEM leukemia 39.1% | MOLT-4 leukemia 51.5%

COc1ccc(NC(=O)c2ccccc2-c2ccccc2)c(C(N)=O)c1
inactive: SK-MEL-2 melanoma 26.4% | SN12C renal 61.3% | UO-31 renal 40.1% | TK-10 renal 76.1% | ACHN renal 40.4% | CAKI-1 renal 41.9% | A498 renal 30.8% | CCRF-CEM leukemia 11.7% | MOLT-4 leukemia 20%

NC(=O)c1cc(Br)cc(Br)c1NS(=O)(=O)c1ccccc1
inactive: SK-MEL-2 melanoma 110% | SN12C renal 95.9% | UO-31 renal 75% | TK-10 renal 130% | ACHN renal 100% | CAKI-1 renal 89.8% | A498 renal 96.1% | CCRF-CEM leukemia 91.8% | MOLT-4 leukemia 123%

O=CN1N=C(c2ccc(Nc3ccnc4cc(Cl)ccc34)cc2)CC1c1ccc(Cl)cc1 (stereo not drawn)
active: CCRF-CEM leukemia 6.48% | MOLT-4 leukemia 7.23%
inactive: SK-MEL-2 melanoma 52.1% | EKVX NSCLC 40.5% | UO-31 renal 20.6% | ACHN renal 27.9% | CAKI-1 renal 39.4% | A498 renal 34.6%

c1ccc(N2c3nc4ccccc4cc3Sc3cc4ccccc4nc32)nc1
inactive: SK-MEL-2 melanoma 39.4% | EKVX NSCLC 68.9% | UO-31 renal 26.9% | TK-10 renal 114% | ACHN renal 92% | CAKI-1 renal 69% | A498 renal 73.2% | CCRF-CEM leukemia 87.5% | MOLT-4 leukemia 78%

Cc1cc(Br)c(C)cc1Br
inactive: SK-MEL-2 melanoma 100% | SN12C renal 108% | UO-31 renal 91.3% | TK-10 renal 105% | ACHN renal 102% | CAKI-1 renal 95.2% | A498 renal 77.7% | CCRF-CEM leukemia 94.4% | MOLT-4 leukemia 87.3%

Cc1nn2c(/C=C3/C(=O)Nc4cc(Cl)ccc43)c(-c3ccccc3)nc2s1
inactive: A498 renal 80.2% | MOLT-4 leukemia 13.1%
active: SK-MEL-2 melanoma 0.603% | SN12C renal -1.6% | UO-31 renal -72.3% | TK-10 renal -55.3% | ACHN renal -26.5% | CAKI-1 renal -50.4% | CCRF-CEM leukemia -14%

C/C(=C\CCc1ccoc1)CC/C=C(\C)CCCN1CCOCC1
inactive: SK-MEL-2 melanoma 78.7% | SN12C renal 70.5% | UO-31 renal 52.3% | TK-10 renal 61.3% | ACHN renal 76.3% | CAKI-1 renal 58.3% | A498 renal 75.7% | CCRF-CEM leukemia 29.6% | MOLT-4 leukemia 54.2%

C/C(=C\CCc1ccoc1)CC/C=C(\C)CCCN1CCSCC1
inactive: SK-MEL-2 melanoma 85.5% | SN12C renal 76.7% | UO-31 renal 62.4% | TK-10 renal 84.9% | ACHN renal 83.8% | CAKI-1 renal 80.7% | A498 renal 38.2% | CCRF-CEM leukemia 62.9% | MOLT-4 leukemia 79.6%

COC(=O)CC1=C(c2ccc([N+](=O)[O-])cc2)CCC1=O
inactive: SK-MEL-2 melanoma 103% | EKVX NSCLC 94.5% | TK-10 renal 107% | ACHN renal 102% | CAKI-1 renal 99.8% | A498 renal 69.5% | CCRF-CEM leukemia 95.3% | MOLT-4 leukemia 104%

CCSCC1CC(O)(c2ccccc2)C(c2ccccc2)C(c2ccc(Cl)cc2)O1 (stereo not drawn)
inactive: SK-MEL-2 melanoma 16.9% | UO-31 renal 11.9% | ACHN renal 22.8% | CCRF-CEM leukemia 13.3%
active: EKVX NSCLC -4.64% | CAKI-1 renal -51.3% | A498 renal -13.3%

COc1cc(OC)c2c(c1Cl)O[C@]1(C2=O)C(OCc2ccccc2)=CC(=O)C[C@H]1C
inactive: SN12C renal 13.3% | TK-10 renal 15.9% | CAKI-1 renal 10.9% | CCRF-CEM leukemia 10.4% | MOLT-4 leukemia 14.1%
active: SK-MEL-2 melanoma 2.04% | UO-31 renal 9% | ACHN renal 6.86% | A498 renal -0.948%

COc1c(O)cc2c(c1CC=C(C)C)OC(=O)c1c(cc(O)c(CC=C(C)C)c1O)O2
inactive: SK-MEL-2 melanoma 55.5% | EKVX NSCLC 78.5% | UO-31 renal 45.1% | TK-10 renal 42% | ACHN renal 30.2% | CAKI-1 renal 50.6% | CCRF-CEM leukemia 32.2% | MOLT-4 leukemia 20.6%

O=C(Nc1ccc(Cl)cc1)Nc1nc2ccc(OC(F)(F)F)cc2o1
inactive: SK-MEL-2 melanoma 131% | SN12C renal 92.5% | UO-31 renal 87.9% | TK-10 renal 92.9% | ACHN renal 89.4% | CAKI-1 renal 92.7% | A498 renal 119% | CCRF-CEM leukemia 80.1% | MOLT-4 leukemia 76.4%

CCOC(=O)Nc1cc(-c2ccc(C)c(NS(C)(=O)=O)c2)nn2c(C)nnc12
active: UO-31 renal -1.22% | TK-10 renal -3.12% | ACHN renal 8.87% | CAKI-1 renal 3.16% | A498 renal -7.14%
inactive: SK-MEL-2 melanoma 13.5% | SN12C renal 32% | CCRF-CEM leukemia 24.5% | MOLT-4 leukemia 18.9%

CCCCCCCCCCCCC1CCCC(C)C1 (stereo not drawn)
inactive: SK-MEL-2 melanoma 94.9% | SN12C renal 106% | UO-31 renal 87.9% | TK-10 renal 94.2% | ACHN renal 95.5% | CAKI-1 renal 88.2% | A498 renal 98.5%

CC(C)=CCCC(C)c1ccc(C)c2c1OCN(CC1CCNCC1)C2 (stereo not drawn)
inactive: SK-MEL-2 melanoma 96.3% | EKVX NSCLC 93% | UO-31 renal 60.5% | TK-10 renal 86% | ACHN renal 92.9% | CAKI-1 renal 80.2% | A498 renal 75.6% | CCRF-CEM leukemia 26.7% | MOLT-4 leukemia 34.1%

CCc1nn2c(-c3ccc(Cl)cc3C)c(-c3cc(OC)c(OC)c(OC)c3)nc2s1
inactive: SK-MEL-2 melanoma 69.6% | SN12C renal 80.2% | UO-31 renal 47.1% | TK-10 renal 77.2% | ACHN renal 76.7% | CAKI-1 renal 55.2% | A498 renal 74.5% | CCRF-CEM leukemia 85.1% | MOLT-4 leukemia 71%

O=c1ncc(-c2ccc(C(F)(F)F)cc2)c(NC2CCCCCC2)[nH]1
inactive: SK-MEL-2 melanoma 50.9% | SN12C renal 45.9% | UO-31 renal 52.3% | TK-10 renal 65.1% | ACHN renal 24.4% | CAKI-1 renal 93% | A498 renal 84.4% | CCRF-CEM leukemia 46.4% | MOLT-4 leukemia 77.7%

Cc1nn(-c2ccccc2)c2nc(N)c(C3=NCCO3)nc12
inactive: SK-MEL-2 melanoma 111% | SN12C renal 96.8% | UO-31 renal 73.5% | TK-10 renal 128% | ACHN renal 83% | CAKI-1 renal 78.4% | A498 renal 92.1% | MOLT-4 leukemia 101%

O=c1sc2ncnc3ncn1c32
inactive: SK-MEL-2 melanoma 81.9% | SN12C renal 85% | UO-31 renal 52.6% | TK-10 renal 26.9% | ACHN renal 80.3% | CAKI-1 renal 43.1% | A498 renal 101% | CCRF-CEM leukemia 54.8% | MOLT-4 leukemia 35.9%

CCCCCCCCCCCCCCCCCC1=NC(C)(CO)CO1 (stereo not drawn)
inactive: SK-MEL-2 melanoma 91.3% | SN12C renal 94.2% | UO-31 renal 76.3% | TK-10 renal 87.1% | ACHN renal 91% | CAKI-1 renal 85.5% | A498 renal 104% | MOLT-4 leukemia 93.8%

O=C1c2cccc3c([N+](=O)[O-])ccc(c23)C(=O)N1CCCCl
active: SK-MEL-2 melanoma -94.9% [100 µM] | SN12C renal -93.1% [100 µM] | UO-31 renal -86.6% [100 µM] | TK-10 renal -50.2% [100 µM] | ACHN renal -96.1% [100 µM] | CAKI-1 renal -91.4% [100 µM] | A498 renal -92.4% [100 µM] | MOLT-4 leukemia -11.3% [100 µM]

COc1ccc(CCN2C(=O)CCC3=C2CCCC3=O)cc1OC
inactive: SK-MEL-2 melanoma 122% | SN12C renal 101% | UO-31 renal 81.8% | TK-10 renal 114% | ACHN renal 100% | CAKI-1 renal 109% | A498 renal 103% | MOLT-4 leukemia 103%

COc1cc2c(cc1OC)C(CC1(O)CCCCC1)N(S(=O)(=O)c1ccc(C)cc1)CC2 (stereo not drawn)
inactive: SN12C renal 42.3% [100 µM] | UO-31 renal 25.8% [100 µM] | TK-10 renal 40.9% [100 µM] | ACHN renal 18.5% [100 µM] | CAKI-1 renal 22% [100 µM]
active: SK-MEL-2 melanoma 6.69% [100 µM] | A498 renal 0.608% [100 µM] | MOLT-4 leukemia 3.12% [100 µM]
